In ChEMBL document CHEMBL5606460, “ASAP - DENV-2 NS2B-NS3 protease fluorescence single point” (2024):
Screen size: about 2,000 compounds; about 110 (5.5%) showed an effect of 50% or more. The full list was thinned out, with strong results kept by preference.

Target: Genome polyprotein (dengue virus type 2) (UniProt P29990)
[1] = Thailand/16681/1984, Concentration 25.0 uM, Number of replicates 1.0

C[C@@H](c1ccccc1)N(C(=O)C1CCN(c2ccc(C=O)cc2)CC1)[C@@H](C)c1ccccc1
inhibition [1]: 15.2%

CC1(C)Cc2sc(NC(=O)Cc3ccc(S(N)(=O)=O)cc3)c(C#N)c2CN1CC1CCCCC1
inhibition (Thailand/16681/1984, Concentration 49.5 uM, Number of replicates 2.0, Standard deviation 0.009484052439315419 %): 8.25%
inhibition (Thailand/16681/1984, Concentration 99.01 uM, Number of replicates 2.0, Standard deviation 0.7150155530159198 %): 14.5%
inhibition (Thailand/16681/1984, Concentration 198.0 uM, Number of replicates 2.0, Standard deviation 0.2762742778628508 %): 23.9%

Cc1cc(N)cc(CNC(=O)c2ccccc2Cc2cccc3c(CO)cc(C)nc23)c1
inhibition (Thailand/16681/1984, Concentration 49.95 uM, Number of replicates 2.0, Standard deviation 1.0161746789387547 %): 47.1%
inhibition (Thailand/16681/1984, Concentration 99.9 uM, Number of replicates 2.0, Standard deviation 1.7549489162224476 %): 74.7%

Cc1cc(CO)c2cccc(Cc3ccccc3C(=O)NCc3ccc(S(N)(=O)=O)cc3)c2n1
inhibition (Thailand/16681/1984, Concentration 49.95 uM, Number of replicates 2.0, Standard deviation 1.5695359944911405 %): 4.94%
inhibition (Thailand/16681/1984, Concentration 99.9 uM, Number of replicates 2.0, Standard deviation 2.135114838489864 %): 9.8%

Cc1cc(CO)c2cccc(Cc3ccccc3C(=O)NCc3ccc(C(N)=O)cc3)c2n1
inhibition (Thailand/16681/1984, Concentration 49.95 uM, Number of replicates 2.0, Standard deviation 0.2888981019288338 %): 2.07%
inhibition (Thailand/16681/1984, Concentration 99.9 uM, Number of replicates 2.0, Standard deviation 0.18972386998439544 %): 5.84%

Cc1cc(CO)c2cccc(Cc3cccc(C(=O)NCc4sccc4C)c3)c2n1
inhibition (Thailand/16681/1984, Concentration 49.95 uM, Number of replicates 2.0, Standard deviation 0.7466793423372446 %): 1.25%
inhibition (Thailand/16681/1984, Concentration 99.9 uM, Number of replicates 2.0, Standard deviation 0.16169689007422708 %): 23.8%

Cc1cc(CO)c2cccc(Cc3ccccc3C(=O)NCc3sccc3C)c2n1
inhibition (Thailand/16681/1984, Concentration 49.95 uM, Number of replicates 2.0, Standard deviation 0.661878407993628 %): 1.17%
inhibition (Thailand/16681/1984, Concentration 99.9 uM, Number of replicates 2.0, Standard deviation 2.367239112425795 %): 7.83%

Cc1cc(CO)c2cccc(CC(=O)NCc3sccc3C)c2n1
inhibition (Thailand/16681/1984, Concentration 49.95 uM, Number of replicates 2.0, Standard deviation 0.3413314788746907 %): 44%
inhibition (Thailand/16681/1984, Concentration 99.9 uM, Number of replicates 2.0, Standard deviation 0.321257440691134 %): 63.7%

CC(C)NC(=O)CN1CCN(C(=O)C2CCN(c3ccc(C=O)cc3)CC2)CC1
inhibition [1]: 11.2%

Cc1cn2nnc(C(=O)N3CCC[C@H](c4nc(=O)[nH][nH]4)C3)c2c(=O)[nH]1
inhibition (Thailand/16681/1984, Concentration 49.5 uM, Number of replicates 2.0, Standard deviation 1.1306810071407891 %): -1.83%
inhibition (Thailand/16681/1984, Concentration 99.01 uM, Number of replicates 2.0, Standard deviation 1.1436614778388714 %): -1.38%
inhibition (Thailand/16681/1984, Concentration 198.0 uM, Number of replicates 2.0, Standard deviation 0.31245549284811885 %): -1.83%

Cc1cc(CO)c2cccc(Cc3cccc(C(=O)N[C@H]4C[C@@H](O)C4)c3)c2n1
inhibition (Thailand/16681/1984, Concentration 49.95 uM, Number of replicates 2.0, Standard deviation 0.3715430142368757 %): 6.97%
inhibition (Thailand/16681/1984, Concentration 99.9 uM, Number of replicates 2.0, Standard deviation 0.8666943057865014 %): 29.2%

Cc1cc(CO)c2cccc(C[C@H](NC(=O)c3cc(C(F)F)nn3C)C(=O)O)c2n1
inhibition (Thailand/16681/1984, Concentration 49.95 uM, Number of replicates 2.0, Standard deviation 1.4383595761786832 %): 1.98%
inhibition (Thailand/16681/1984, Concentration 99.9 uM, Number of replicates 2.0, Standard deviation 0.48778570830386186 %): 5.89%

Cc1nc(N)c2cccc(Cl)c2n1
inhibition (Thailand/16681/1984, Concentration 49.95 uM, Number of replicates 2.0, Standard deviation 5.075529174302592 %): -8.29%
inhibition (Thailand/16681/1984, Concentration 99.9 uM, Number of replicates 2.0, Standard deviation 2.1313934403537464 %): -8.87%

COc1ccccc1N1CCN(C(=O)C2CCN(c3ccc(C=O)cc3)CC2)CC1
inhibition [1]: 12.1%

N[C@@H]1CCCC[C@H]1C(=O)Nc1cccc2cccnc12
inhibition (Thailand/16681/1984, Concentration 49.95 uM, Number of replicates 2.0, Standard deviation 3.2838754106489776 %): -8.7%
inhibition (Thailand/16681/1984, Concentration 99.9 uM, Number of replicates 2.0, Standard deviation 3.148144351005342 %): -7.2%

NCCC(=O)Nc1cccc2cccnc12
inhibition (Thailand/16681/1984, Concentration 49.95 uM, Number of replicates 2.0, Standard deviation 1.674842930068702 %): -9.45%
inhibition (Thailand/16681/1984, Concentration 99.9 uM, Number of replicates 2.0, Standard deviation 2.956474982493684 %): -7.49%

O=C(Nc1cccc2cccnc12)C1CCNCC1
inhibition (Thailand/16681/1984, Concentration 49.95 uM, Number of replicates 2.0, Standard deviation 0.4211783883506398 %): -0.871%
inhibition (Thailand/16681/1984, Concentration 99.9 uM, Number of replicates 2.0, Standard deviation 1.2273405052219766 %): 51.5%

Nc1nccc2cc(Br)ccc12
inhibition (Thailand/16681/1984, Concentration 49.95 uM, Number of replicates 2.0, Standard deviation 5.1898726049351325 %): -2.94%
inhibition (Thailand/16681/1984, Concentration 99.9 uM, Number of replicates 2.0, Standard deviation 6.552121336877266 %): -2.95%

COc1ccc(Cl)c2sc(NC(=O)c3ccccc3NS(=O)(=O)c3ccc(Cl)cc3)nc12
inhibition (Thailand/16681/1984, Concentration 198.0 uM, Number of replicates 2.0, Standard deviation 9.166560145189157 %): 8.28%

CC(C)Nc1nc2ccc(C(=O)Nc3nnc4cccnn34)cc2[nH]1
inhibition (Thailand/16681/1984, Concentration 49.5 uM, Number of replicates 2.0, Standard deviation 0.47864102228875616 %): -2.54%
inhibition (Thailand/16681/1984, Concentration 99.01 uM, Number of replicates 2.0, Standard deviation 0.9476878624230379 %): -0.35%
inhibition (Thailand/16681/1984, Concentration 198.0 uM, Number of replicates 2.0, Standard deviation 0.5058242222917364 %): 4.68%

Cc1cc(CO)c2cccc(Cc3ccccc3NC(=O)Cc3c(C)c4c(=O)[nH]n(C)c4[nH]c3=O)c2n1
inhibition (Thailand/16681/1984, Concentration 49.95 uM, Number of replicates 2.0, Standard deviation 2.5458058686723866 %): 22.5%
inhibition (Thailand/16681/1984, Concentration 99.9 uM, Number of replicates 2.0, Standard deviation 1.6741240734205003 %): 45.5%

Cc1cc(CO)c2cccc(NC(=O)CC3CCNCC3)c2n1
inhibition (Thailand/16681/1984, Concentration 49.95 uM, Number of replicates 2.0, Standard deviation 2.142909982415651 %): 8.3%
inhibition (Thailand/16681/1984, Concentration 99.9 uM, Number of replicates 2.0, Standard deviation 0.2007188026491294 %): 53.9%

Cc1cc(CO)c2cccc(NC(=O)Cc3c(C)c4c(=O)[nH]n(C)c4[nH]c3=O)c2n1
inhibition (Thailand/16681/1984, Concentration 49.95 uM, Number of replicates 2.0, Standard deviation 1.6565788461475972 %): 17.7%
inhibition (Thailand/16681/1984, Concentration 99.9 uM, Number of replicates 2.0, Standard deviation 1.9416844060600267 %): 32.2%

Cc1cc(CO)c2cccc(Cc3cccc(NC(=O)CNC4CC4)c3)c2n1
inhibition (Thailand/16681/1984, Concentration 49.95 uM, Number of replicates 2.0, Standard deviation 1.5245757174015988 %): 0.182%
inhibition (Thailand/16681/1984, Concentration 99.9 uM, Number of replicates 2.0, Standard deviation 1.8285218036822166 %): 7.46%

Cc1cc(CO)c2cccc(Cc3ccccc3NC(=O)CCC3CCNCC3)c2n1
inhibition (Thailand/16681/1984, Concentration 49.95 uM, Number of replicates 2.0, Standard deviation 0.7055143046624119 %): -4.33%
inhibition (Thailand/16681/1984, Concentration 99.9 uM, Number of replicates 2.0, Standard deviation 1.236554143481246 %): 6.21%

Cc1cc(CO)c2cccc(NC(=O)CCC3CCNCC3)c2n1
inhibition (Thailand/16681/1984, Concentration 49.95 uM, Number of replicates 2.0, Standard deviation 0.01891415691253689 %): 99.7%
inhibition (Thailand/16681/1984, Concentration 99.9 uM, Number of replicates 2.0, Standard deviation 0.03175377284289565 %): 99.6%

Cc1cc(CO)c2cccc(NCC3CCNCC3)c2n1
inhibition (Thailand/16681/1984, Concentration 49.95 uM, Number of replicates 2.0, Standard deviation 0.8313641199663653 %): -6.22%
inhibition (Thailand/16681/1984, Concentration 99.9 uM, Number of replicates 2.0, Standard deviation 1.3048073716258033 %): 0.772%

Cc1cc(CO)c2cccc(Cc3cccc(NC(=O)Cc4c(C)c5c(=O)[nH]n(C)c5[nH]c4=O)c3)c2n1
inhibition (Thailand/16681/1984, Concentration 49.95 uM, Number of replicates 2.0, Standard deviation 0.9721935995806666 %): 38.4%
inhibition (Thailand/16681/1984, Concentration 99.9 uM, Number of replicates 2.0, Standard deviation 1.6660426680996274 %): 65.6%

Cc1cc(CO)c2cccc(Cc3cccc(NC(=O)CCC4CCNCC4)c3)c2n1
inhibition (Thailand/16681/1984, Concentration 49.95 uM, Number of replicates 2.0, Standard deviation 1.9905342893580933 %): 36.1%
inhibition (Thailand/16681/1984, Concentration 99.9 uM, Number of replicates 2.0, Standard deviation 0.13016565259146895 %): 90.2%

Cc1cc(CO)c2cccc(Cc3cccc(NC(=O)C[C@H]4CCCN4)c3)c2n1
inhibition (Thailand/16681/1984, Concentration 49.95 uM, Number of replicates 2.0, Standard deviation 0.1263380443971036 %): -4.58%
inhibition (Thailand/16681/1984, Concentration 99.9 uM, Number of replicates 2.0, Standard deviation 0.8674748654209231 %): -4.17%

Cc1cc(CO)c2cccc(NC(=O)C[C@H]3CCCN3)c2n1
inhibition (Thailand/16681/1984, Concentration 49.95 uM, Number of replicates 2.0, Standard deviation 1.87682580099837 %): 7.72%
inhibition (Thailand/16681/1984, Concentration 99.9 uM, Number of replicates 2.0, Standard deviation 2.520000533440925 %): 13.9%

Cc1cc(CO)c2cccc(NC(=O)CC3CNC3)c2n1
inhibition (Thailand/16681/1984, Concentration 49.95 uM, Number of replicates 2.0, Standard deviation 1.3762045228616064 %): 7.76%
inhibition (Thailand/16681/1984, Concentration 99.9 uM, Number of replicates 2.0, Standard deviation 1.6376626661863318 %): 14.8%
